Results published in the supplement of paper PMC6607015.
Where a name gives a salt, the structure may show the parent alone.

Assays:
Details in all cases: compound concentration in added solution (µM; 5 µl added to 20 µl cells): 10; 18 h
A431 [1] = experiment: LBPA endosome anti-LBPA integrated intensity (sum per cell), Z-score; higher = more LBPA staining
Summary of the method: (§1)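 Reported values are Z-scores from AcuityXpress normalisation of per-cell integrated LBPA or filipin staining. HeLa MZ or A431 cells (3,500/well in 20 µl) were seeded onto 5 µl of 10 µM compound solution in duplicate 384-well plates, incubated 18 h, fixed in 4% PFA, stained and imaged at 20×. MetaXpress segmentation measured the intensity over the whole cell or within LBPA endosomes.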

HeLa MZ [2] = experiment: as above
Summary of the method: as §1

A431 [3] = experiment: whole-cell filipin (free cholesterol) integrated intensity, Z-score; higher = more cholesterol staining
Summary of the method: as §1

HeLa MZ [4] = experiment: as above
Summary of the method: as §1

A431 [5] = experiment: filipin (cholesterol) integrated intensity within LBPA endosomes, Z-score; higher = more cholesterol in LBPA endosomes
Summary of the method: as §1

HeLa MZ [6] = experiment: as above
Summary of the method: as §1

Structure (SMILES) | LBPA endosome anti-LBPA integrated intensity (z-score) (A431 [1]) | LBPA endosome anti-LBPA integrated intensity (z-score) (HeLa MZ [2]) | whole-cell filipin (z-score) (A431 [3]) | whole-cell filipin (z-score) (HeLa MZ [4]) | filipin (z-score) (A431 [5]) | filipin (z-score) (HeLa MZ [6])
CN(C)CCCSC(=N)N [Dimaprit dihydrochloride] | -0.577 | -1.27 | -0.259 | -0.607 | -0.452 | -0.519
COC1=C(OC)C(=O)C(CCCCCCCCCCO)=C(C)C1=O [Idebenone] | -0.691 | -0.73 | -0.893 | -0.402 | -0.585 | -0.582
CN(C)CCCN1c2ccccc2Sc2ccccc21 [Promazine hydrochloride] | 2.06 | 2.59 | 1.2 | -0.208 | 1.35 | 1.31
OCC(O)CN1CCN(c2ccccc2)CC1 (racemic) [Dropropizine (R,S)] | -0.485 | -0.821 | -0.651 | -0.914 | -0.515 | -0.59
CC(C)(C)C(=O)OCOC(=O)[C@@H]1N2C(=O)[C@@H](NC(=O)[C@H](N)c3ccccc3)[C@H]2SC1(C)C [Pivampicillin] | -0.161 | 0.0846 | 0.0929 | -0.0816 | -0.266 | -0.41
CCN[C@H]1CN(CCCOC)S(=O)(=O)c2sc(S(N)(=O)=O)cc21 [Brinzolamide] | -0.542 | -0.00126 | -0.549 | -0.378 | -0.517 | -0.377
O=C(O)COC(=O)Cc1ccccc1Nc1c(Cl)cccc1Cl [Aceclofenac] | -0.449 | -0.174 | -0.423 | -0.27 | -0.383 | -0.402
CCC1(C)CC(=O)NC1=O (stereo unspecified) [Ethosuximide] | -0.426 | -0.83 | -0.448 | -0.207 | -0.393 | -0.464
CC(C)(C)NCC(O)COc1cccc2c1CCC(=O)N2 (stereo unspecified) [Carteolol hydrochloride] | -0.364 | 0.373 | -0.558 | -0.304 | -0.479 | -0.264
Cc1c(C)c2c(c(C)c1O)CCC(C)(COc1ccc(CC3SC(=O)NC3=O)cc1)O2 (stereo unspecified) [Troglitazone] | -0.514 | -0.51 | -0.29 | -0.287 | -0.459 | -0.355
Cc1c(-c2ccccc2)oc2c(C(=O)OCCN3CCCCC3)cccc2c1=O [Flavoxate hydrochloride] | -0.643 | -0.619 | -0.892 | -0.899 | -0.515 | -0.534
CC(=O)NCCCS(=O)(=O)O [Acamprosate calcium] | -0.335 | 0.472 | -0.555 | -0.465 | -0.407 | -0.547
Nc1nc(=S)c2ncn([C@@H]3O[C@H](CO)[C@@H](O)[C@H]3O)c2[nH]1 [Thioguanosine] | -0.355 | 1.49 | -1.06 | -0.863 | -0.656 | -0.626
CN1CCOC(c2ccccc2)c2ccccc2C1 (stereo unspecified) [Nefopam hydrochloride] | -0.544 | -0.0559 | -0.752 | -0.617 | -0.509 | -0.197
CN(C)C(=O)C(CCN1CCC(O)(c2ccc(Cl)cc2)CC1)(c1ccccc1)c1ccccc1 [Loperamide hydrochloride] | 2.04 | 1.35 | 0.703 | 1.87 | 3.45 | 3.57
CCN(CC)C(=O)c1ccc(O)c(OC)c1 [Ethamivan] | -0.477 | -0.0996 | -0.452 | 0.274 | -0.43 | -0.268
OC(CCN1CCCC1)(c1ccccc1)C1CCCCC1 (stereo unspecified) [Procyclidine hydrochloride] | -0.0883 | 0.3 | 0.506 | 0.736 | 0.0344 | 0.437
O=C(N/N=C/c1ccc([N+](=O)[O-])o1)c1ccc(O)cc1 [Nifuroxazide] | -0.723 | -1.67 | -0.848 | -0.476 | -0.646 | -0.646
O=C(Cn1ccnc1[N+](=O)[O-])NCCO [Etanidazole] | -0.499 | -0.402 | -0.226 | 0.609 | -0.413 | -0.325
CC1CC(OC(=O)C(O)c2ccccc2)CC(C)(C)N1C (stereo unspecified) [Eucatropine hydrochloride] | -0.612 | -0.981 | -0.351 | -0.392 | -0.513 | -0.342
Nc1ccc(C(=O)NCC(=O)O)cc1 [Aminohippuric acid] | -0.53 | -0.169 | -0.32 | -0.186 | -0.48 | -0.359
C[C@@H](c1ncncc1F)[C@](O)(Cn1cncn1)c1ccc(F)cc1F [Voriconazole] | -0.526 | -0.198 | -0.573 | -0.527 | -0.605 | -0.411

Structure (SMILES) | LBPA endosome anti-LBPA integrated intensity (z-score) (A431 [1]) | LBPA endosome anti-LBPA integrated intensity (z-score) (HeLa MZ [2]) | whole-cell filipin (z-score) (A431 [3]) | whole-cell filipin (z-score) (HeLa MZ [4]) | filipin (z-score) (A431 [5]) | filipin (z-score) (HeLa MZ [6])
C[C@H](N)[C@H](O)c1cccc(O)c1 [Metaraminol bitartrate] | -0.242 | -0.0318 | -0.347 | -0.355 | -0.416 | -0.505
CN[C@@H]1[C@@H](O[C@H]2O[C@H](CO)[C@@H](N)[C@H](O)[C@H]2O)OC2C[C@@H](N)[C@@H](O[C@H]3[C@H](O)[C@@H](O)[C@H](N)C[C@@H]3N)OC2[C@@H]1O (stereo partly specified) [Apramycin] | -0.469 | -0.358 | -0.077 | -0.329 | -0.402 | -0.523
CCCCC1(COC(=O)CCC(=O)O)C(=O)N(c2ccccc2)N(c2ccccc2)C1=O [Suxibuzone] | -0.274 | 0.271 | -0.0127 | 0.34 | -0.358 | -0.384
CC[C@H]1OC(=O)C[C@@H](O)[C@H](C)[C@@H](O[C@@H]2O[C@H](C)[C@@H](O[C@H]3C[C@@](C)(O)[C@@H](O)[C@H](C)O3)[C@H](N(C)C)[C@H]2O)[C@@H](CC=O)C[C@@H](C)C(=O)/C=C/C(C)=C/[C@@H]1CO[C@@H]1O[C@H](C)[C@@H](O)[C@@H](OC)[C@H]1OC [Tylosin] | -0.392 | 0.456 | -0.334 | -0.339 | -0.399 | -0.321
COc1cc(NC(C)CCCN)c2ncccc2c1 (stereo unspecified) [Primaquine diphosphate] | -0.0886 | 0.528 | -0.291 | -0.377 | -0.187 | 0.116
CCCCNc1ccc(C(=O)OCCN(C)C)cc1 [Tetraca? hydrochloride] | -0.207 | 0.761 | -0.403 | -0.308 | -0.238 | 0.182
CCOC(=O)OC(C)OC(=O)[C@@H]1N2C(=O)[C@@H](NC(=O)[C@H](N)c3ccccc3)[C@H]2SC1(C)C (stereo partly specified) [Bacampicillin hydrochloride] | -0.503 | -1.29 | -0.749 | -0.787 | -0.467 | -0.528
O=C1CN(/N=C/c2ccc([N+](=O)[O-])o2)C(=O)N1 [Nitrofurantoin] | -0.475 | -1.22 | -0.354 | -0.515 | -0.501 | -0.575
NS(=O)(=O)c1cc(C(=O)O)cc(N2CCCC2)c1Oc1ccccc1 [Piretanide] | -0.606 | -1.16 | -0.2 | 0.517 | -0.411 | -0.576
O=C1C(O)=C(O)C(=O)C(O)=C1O [Tetrahydroxy-1,4-quinone monohydrate] | -0.376 | 0.48 | -0.203 | -0.164 | -0.404 | -0.442
Fc1ccc([C@@H]2CCNC[C@H]2COc2ccc3c(c2)OCO3)cc1 [Paroxetine Hydrochloride] | – | 0.516 | – | -0.28 | – | 2.03
CCN(CC)CCNc1ccc(CO)c2sc3ccccc3c(=O)c12 [Hycanthone] | 5.49 | – | 2.31 | – | 2.68 | –
CC(C)(C)CC(C)(C)c1ccc(OCCOCC[N+](C)(C)Cc2ccccc2)cc1 [Benzethonium chloride] | – | 1.55 | – | -0.53 | – | 0.517
CNCCC(Oc1ccc(C(F)(F)F)cc1)c1ccccc1 (stereo unspecified) [Fluoxetine hydrochloride] | 2.5 | 0.902 | 0.302 | -0.115 | 2.19 | 1.62
O=c1[nH]c(=O)n([C@H]2C[C@H](O)[C@@H](CO)O2)cc1I [Idoxuridine] | -0.506 | 0.506 | -0.368 | 0.357 | -0.479 | -0.063
CN(C)CCC(c1ccc(Cl)cc1)c1ccccn1 (stereo unspecified) [Chlorpheniramine maleate] | -0.653 | 0.363 | -0.45 | -0.192 | -0.443 | 0.105
COC(=O)Nc1nc2cc([S+]([O-])c3ccccc3)ccc2[nH]1 (stereo unspecified) [Oxfendazol] | -0.637 | – | -0.236 | – | -0.364 | –
C=C1/C(=C\C=C2/CCC[C@]3(C)[C@@H]([C@H](C)/C=C/[C@@H](O)C4CC4)CC[C@@H]23)C[C@@H](O)C[C@@H]1O [Calcipotriene] | 0.563 | 1.43 | 0.734 | 0.316 | 0.659 | 0.179
Nc1ccc(/N=N/c2ccccc2)c(N)n1 [Phenazopyridine hydrochloride] | -0.183 | 0.466 | -0.169 | -0.724 | -0.32 | -0.502
CN(Cc1cnc2nc(N)nc(N)c2n1)c1ccc(C(=O)N[C@@H](CCC(=O)O)C(=O)O)cc1 [Methotrexate] | -0.383 | – | 0.354 | – | -0.754 | –
NS(=O)(=O)c1cc2c(cc1Cl)N=C(CSCc1ccccc1)NS2(=O)=O [Benzthiazide] | -0.596 | -0.997 | -0.0125 | -0.328 | -0.513 | -0.593
C=C(NC(=O)C(=C)NC(=O)c1csc(C2=N[C@@H]3c4csc(n4)[C@H]4NC(=O)c5csc(n5)[C@H]([C@](C)(O)[C@@H](C)O)NC(=O)[C@H]5CSC(=N5)/C(=C/C)NC(=O)[C@H]([C@@H](C)O)NC(=O)c5csc(n5)[C@]3(CC2)NC(=O)[C@H](C)NC(=O)C(=C)NC(=O)[C@H](C)NC(=O)[C@H]([C@@H](C)CC)N[C@@H]2C=Cc3c([C@H](C)O)cc(nc3[C@H]2O)C(=O)O[C@@H]4C)n1)C(N)=O [Thiostrepton] | – | -0.253 | – | -0.786 | – | -0.596
